Values joined by “and” are separate entries in the source; they are usually repeats but may differ in a detail not shown here. Equal entries are not always repeated. Results filed as inconclusive are left out. Where a call stands in place of a potency, no number is given. More than one record can exist for a structure, and the calls need not agree. Active and inactive are the calls of the source. Unless noted, calls come from the whole dose curve; as a rule, active = well fitted curve in the direction sought with a large enough effect in the repeat runs; inconclusive = weak or mixed curves; inactive = no such curve, though single readings can be large; an effect the other way counts as inactive or inconclusive.
How the values were obtained:
[1] = qHTS assay to identify small molecule antagonists of the thyroid receptor (TR) signaling pathway - cell viability counter screen (AID 743064); note: nearly all actives have a fitted effect of over 50% in size; note: potency is the fitted concentration of half-maximal effect
Outline: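 Fluorescence from CellTiter-Fluor, added after 23.5 h exposure at 37 °C, reported viability of GH3.TRE-Luc cells co-treated with compound and 1 nM T3. Measured in the same wells as the luciferase TR readout.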

[2] = qHTS assay to identify small molecule antagonists of the thyroid receptor (TR) signaling pathway (AID 743065); note: nearly all actives have a fitted effect of over 55% in size; note: potency is the fitted concentration of half-maximal effect
Outline: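 GH3.TRE-Luc rat pituitary cells carrying two TR response elements driving luciferase were plated for 4 h, given compound plus 1 nM T3 (final), and incubated 23.5 h at 37 C. ONE-Glo luminescence measured reporter inhibition; CellTiter-Fluor fluorescence tracked cytotoxicity.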

[3] = test system: thyroid hormone receptor (rat, GH3 cells); assay: qHTS assay to identify small molecule agonists of the thyroid receptor (TR) signaling pathway (AID 743066; calls by dose curve)
[4] = qHTS assay to identify small molecule antagonists of the estrogen receptor alpha (ER-alpha) signaling pathway - cell viability counter screen (AID 743074; calls by dose curve; note: nearly all actives have a fitted effect of over 45% in size; note: potency is the fitted concentration of half-maximal effect)
[5] = qHTS assay to identify small molecule antagonists of the estrogen receptor alpha (ER-alpha) signaling pathway using the BG1 cell line - cell viability counter screen (AID 743081);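 note: compound given together with 17beta-estradiol as the ER stimulus; nearly all actives have a fitted effect of over 45% in size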; note: potency is the fitted concentration of half-maximal effect
Aromatase (Homo sapiens) = Aromatase (Homo sapiens) (UniProt P11511); assay: qHTS assay to identify aromatase inhibitors (AID 743083); note: nearly all actives have a fitted effect of over 55% in size; note: potency is the fitted concentration of half-maximal effect
Sequence of Aromatase (Homo sapiens) (P11511 whole entry, looked up): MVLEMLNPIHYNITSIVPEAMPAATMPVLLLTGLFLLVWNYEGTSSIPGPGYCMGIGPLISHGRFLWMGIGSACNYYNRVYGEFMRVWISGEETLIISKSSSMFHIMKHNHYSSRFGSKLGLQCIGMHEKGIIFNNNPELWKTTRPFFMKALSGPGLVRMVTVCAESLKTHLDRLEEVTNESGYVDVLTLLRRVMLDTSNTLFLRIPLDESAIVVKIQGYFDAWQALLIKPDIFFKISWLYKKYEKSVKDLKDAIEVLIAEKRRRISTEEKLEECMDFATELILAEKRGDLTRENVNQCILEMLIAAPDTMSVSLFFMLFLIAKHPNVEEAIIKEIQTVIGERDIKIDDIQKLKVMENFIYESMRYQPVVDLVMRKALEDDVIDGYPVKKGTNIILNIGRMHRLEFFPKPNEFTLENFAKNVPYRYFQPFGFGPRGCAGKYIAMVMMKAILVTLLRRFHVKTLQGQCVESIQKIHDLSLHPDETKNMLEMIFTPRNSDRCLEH

[6] = qHTS assay to identify aromatase inhibitors - cell viability counter screen (AID 743084);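 note: cells stimulated with testosterone during compound exposure; nearly all actives have a fitted effect of over 55% in size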; note: potency is the fitted concentration of half-maximal effect
[7] = biological target: Aryl hydrocarbon receptor (Homo sapiens) (UniProt P35869); assay: qHTS assay to identify small molecule that activate the aryl hydrocarbon receptor (AhR) signaling pathway (AID 743085);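 note: HG2L7.5c1 human HepG2 liver cells with stably integrated DRE-driven firefly reporter; series mostly up to about 70 µM; nearly all actives have a fitted effect of over 15% in size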
Sequence of Aryl hydrocarbon receptor (Homo sapiens) (P35869 whole entry, looked up): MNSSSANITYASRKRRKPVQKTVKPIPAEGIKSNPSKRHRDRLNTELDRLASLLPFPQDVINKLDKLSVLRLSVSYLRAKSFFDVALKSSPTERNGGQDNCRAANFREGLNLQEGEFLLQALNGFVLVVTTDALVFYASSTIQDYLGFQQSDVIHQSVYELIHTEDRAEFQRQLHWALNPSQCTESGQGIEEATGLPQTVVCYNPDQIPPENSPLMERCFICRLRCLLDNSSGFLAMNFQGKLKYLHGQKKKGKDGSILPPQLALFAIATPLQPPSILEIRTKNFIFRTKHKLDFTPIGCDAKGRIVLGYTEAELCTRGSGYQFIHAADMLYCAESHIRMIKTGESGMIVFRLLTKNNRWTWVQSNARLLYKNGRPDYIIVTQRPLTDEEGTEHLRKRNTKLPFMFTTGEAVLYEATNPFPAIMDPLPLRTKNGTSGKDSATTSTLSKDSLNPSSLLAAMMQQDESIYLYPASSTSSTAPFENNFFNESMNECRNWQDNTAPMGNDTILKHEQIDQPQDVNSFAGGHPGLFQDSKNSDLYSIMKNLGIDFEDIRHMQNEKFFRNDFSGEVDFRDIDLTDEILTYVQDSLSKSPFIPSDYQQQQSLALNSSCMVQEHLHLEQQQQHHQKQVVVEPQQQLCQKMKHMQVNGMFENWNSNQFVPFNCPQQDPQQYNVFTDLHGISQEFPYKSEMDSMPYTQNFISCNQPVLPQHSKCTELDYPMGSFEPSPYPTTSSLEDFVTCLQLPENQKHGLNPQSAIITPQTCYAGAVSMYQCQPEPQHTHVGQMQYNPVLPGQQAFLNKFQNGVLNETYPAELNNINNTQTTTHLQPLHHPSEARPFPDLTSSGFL
Outline: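 Cell line HG2L7.5c1 (human hepatoma, 20× DRE-luc). Plated, 5 h 37C, compound/DMSO added, 24 h 37C. CellTiter-Fluor 30 min 37C → fluorescence; then ONE-Glo 30 min RT → luminescence.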

[8] = qHTS assay to identify small molecule that activate the aryl hydrocarbon receptor (AhR) signaling pathway - cell viability counter screen (AID 743086); note: nearly all actives have a fitted effect of over 45% in size; note: potency is the fitted concentration of half-maximal effect
Outline: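 HepG2-AhR-luc (HG2L7.5c1) cells, 4000/well, were preincubated 5 h at 37C, exposed to compound in qHTS format for 24 hr at 37C, then given CellTiter-Fluor for 30 min; viability was read as fluorescence in the reporter wells.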

[9] = biological target: Peroxisome proliferator-activated receptor gamma (Homo sapiens) (UniProt P37231); assay: qHTS assay to identify small molecule agonists of the peroxisome proliferator-activated receptor gamma (PPARg) signaling pathway (AID 743094; active = well fitted activation curve with a large enough effect in the signal ratio in the repeat runs, not every such curve was filed as active; the % refers to the signal ratio; note: potency is the fitted concentration of half-maximal effect)
Sequence of Peroxisome proliferator-activated receptor gamma (Homo sapiens) (P37231 whole entry, looked up): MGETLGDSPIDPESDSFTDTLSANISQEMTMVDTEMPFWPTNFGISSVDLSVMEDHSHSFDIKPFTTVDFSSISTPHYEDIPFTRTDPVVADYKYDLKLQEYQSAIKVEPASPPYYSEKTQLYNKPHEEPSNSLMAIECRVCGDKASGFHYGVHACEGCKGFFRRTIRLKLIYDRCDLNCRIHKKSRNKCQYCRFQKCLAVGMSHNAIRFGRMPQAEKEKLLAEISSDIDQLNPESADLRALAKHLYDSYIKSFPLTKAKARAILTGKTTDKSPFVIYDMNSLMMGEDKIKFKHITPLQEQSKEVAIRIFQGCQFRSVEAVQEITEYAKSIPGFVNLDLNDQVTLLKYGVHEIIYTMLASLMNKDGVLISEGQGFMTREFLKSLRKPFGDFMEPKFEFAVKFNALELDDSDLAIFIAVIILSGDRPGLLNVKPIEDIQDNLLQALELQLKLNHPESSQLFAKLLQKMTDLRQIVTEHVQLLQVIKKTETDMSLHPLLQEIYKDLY
Outline: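 Stably transfected HEK293H cells (GeneBLAzer PPARg UAS-bla) were incubated with test substances for 17 h at 37C after a 5 h pre-incubation; beta-lactamase activity was then detected by FRET substrate fluorescence.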

[10] = qHTS assay to identify small molecule antagonists of the peroxisome proliferator-activated receptor gamma (PPARg) signaling pathway - cell viability counter screen (AID 743194); note: nearly all actives have a fitted effect of over 55% in size; note: potency is the fitted concentration of half-maximal effect
Outline: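 PPARg-UAS-bla HEK293H cells were plated, rested 5 h at 37 C, then treated with compounds plus rosiglitazone (50 nM final) for 17 h at 37 C; viability was then read by CellTiter-Glo luminescence after 30 min at room temperature.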

[11] = qHTS assay for small molecule agonists of the antioxidant response element (ARE) signaling pathway - cell viability counter screen (AID 743203; calls by dose curve; note: nearly all actives have a fitted effect of over 55% in size; note: potency is the fitted concentration of half-maximal effect)
Outline: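 Cells (ARE-bla HepG2, 2,000/well) receive DMSO-dissolved compounds after a 5 hrs rest. Plates incubate 16 hrs at 37C/5% CO2. CellTiter-Glo luminescence is then recorded after 30 min at room temperature.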

[12] = biological target: Estrogen receptor (Homo sapiens) (UniProt P03372); assay: qHTS assay to identify small molecule antagonists of the estrogen receptor alpha (ER-alpha) signaling pathway (AID 743069; active = well fitted curve in the direction sought with a large enough effect in the signal ratio in the repeat runs, not every such curve was filed as active; the % refers to the signal ratio; note: potency is the fitted concentration of half-maximal effect)
Sequence of Estrogen receptor (Homo sapiens) (P03372 whole entry, looked up): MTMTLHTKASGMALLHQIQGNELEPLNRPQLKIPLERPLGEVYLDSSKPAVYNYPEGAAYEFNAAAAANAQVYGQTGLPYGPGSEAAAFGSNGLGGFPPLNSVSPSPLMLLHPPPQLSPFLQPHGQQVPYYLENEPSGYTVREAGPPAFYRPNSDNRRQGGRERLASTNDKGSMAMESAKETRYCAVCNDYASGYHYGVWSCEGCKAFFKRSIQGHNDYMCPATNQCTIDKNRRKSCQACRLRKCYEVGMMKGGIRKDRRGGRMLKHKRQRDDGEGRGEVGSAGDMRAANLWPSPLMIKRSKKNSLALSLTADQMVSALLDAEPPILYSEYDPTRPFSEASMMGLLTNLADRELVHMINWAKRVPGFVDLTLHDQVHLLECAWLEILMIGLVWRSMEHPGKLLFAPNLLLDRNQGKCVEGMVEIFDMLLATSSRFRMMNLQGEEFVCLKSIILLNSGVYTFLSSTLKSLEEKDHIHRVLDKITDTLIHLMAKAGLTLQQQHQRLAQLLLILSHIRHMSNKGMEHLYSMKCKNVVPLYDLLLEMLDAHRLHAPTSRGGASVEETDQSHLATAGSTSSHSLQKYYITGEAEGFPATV
Outline: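 HEK293 cells stably carrying an ER-alpha-UAS-bla beta-lactamase reporter were pre-cultured overnight in 2% charcoal-stripped FBS medium. Test compounds in DMSO were added together with 17beta-estradiol for 18 hr at 37C. Read-out was fluorescence after 2 hr with LiveBLAzer B/G FRET substrate at room temperature.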

[13] = biological target: Estrogen receptor (Homo sapiens) (UniProt P03372); assay: qHTS assay to identify small molecule agonists of the estrogen receptor alpha (ER-alpha) signaling pathway (AID 743075; calls by dose curve)
[14] = biological target: Estrogen receptor (Homo sapiens) (UniProt P03372); assay: qHTS assay to identify small molecule agonists of the estrogen receptor alpha (ER-alpha) signaling pathway using the BG1 cell line (AID 743079); note: nearly all actives have a fitted effect of over 20% in size
[15] = biological target: Peroxisome proliferator-activated receptor gamma (Homo sapiens) (UniProt P37231); assay: qHTS assay to identify small molecule antagonists of the peroxisome proliferator-activated receptor gamma (PPARg) signaling pathway (AID 743191; calls by dose curve; note: series mostly up to about 63 µM; nearly all actives have a fitted effect of over 30% in size)
Outline: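 GeneBLAzer PPARg UAS-bla HEK293H cells carrying a UAS-driven beta-lactamase reporter were plated at 3000 cells/well, preincubated 5 h at 37C, then given compound for 17 h at 37C; LiveBLAzer B/G FRET substrate was read after 1 h at room temperature.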

[16] = qHTS assay for small molecule agonists of the antioxidant response element (ARE) signaling pathway (AID 743202; active = well fitted activation curve with a large enough effect in the signal ratio in the repeat runs, not every such curve was filed as active; the % refers to the signal ratio; note: potency is the fitted concentration of half-maximal effect)
Outline: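 Read-out: LiveBLAzer B/G FRET substrate fluorescence after 2 h at room temperature, following 16 h compound treatment at 37 C of HepG2 cells carrying an ARE-driven beta-lactamase reporter.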

[17] = qHTS assay for small molecule activators of the heat shock response signaling pathway - cell viability counter screen (AID 743209); note: nearly all actives have a fitted effect of over 50% in size
Outline: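 Quantitative HTS format, Tox21 10K library. HeLa cells carrying an HSE-driven beta-lactamase reporter were treated 5 h at 37 C, then assessed for viability by CellTiter-Glo luminescence.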

[18] = qHTS assay for small molecule activators of the heat shock response signaling pathway (AID 743210; active = well fitted activation curve with a large enough effect in the signal ratio in the repeat runs, with a control signal flat, not every such curve was filed as active; the % refers to the signal ratio; note: potency is the fitted concentration of half-maximal effect; for activation: series mostly up to about 63 µM)
Outline: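 HSE-bla HeLa cells (beta-lactamase reporter under heat shock response elements) were exposed to compounds for 5 h at 37 C, then loaded with LiveBLAzer B/G FRET substrate for 2.5 h at room temperature before fluorescence reading.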

[19] = qHTS assay to identify small molecule antagonists of the estrogen receptor alpha (ER-alpha) signaling pathway using the BG1 cell line (AID 743080; calls by dose curve;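 note: BG1 cells stimulated with 17beta-estradiol alongside compound; series mostly up to about 70 µM; nearly all actives have a fitted effect of over 25% in size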)
Outline: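 Luminescence from a 4×ERE-luciferase reporter in BG1-Luc-4E2 cells served as read-out. Cells, pre-cultured 5 days in stripped-serum phenol-red-free medium, were exposed to compound with 17beta-estradiol co-stimulation for 21.5 h at 37 C.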

## CN(C)c1ccc(C(=C2C=CC(=[N+](C)C)C=C2)c2ccccc2)cc1
[1]
  Potency: 7.5 µM (active) and 68.6 nM (active)
[2]
  Potency: 6.68 µM (active) and 48.6 nM (active)
[3]
  Potency: inactive
[4]
  Potency: 1.1 µM (active)
[5]
  Potency: inactive and 9.69 µM (active)
Aromatase (Homo sapiens)
  Potency: 0.243 µM (active)
[6]
  Potency: 1.93 µM (active)
[7]
  Potency: inactive
[8]
  Potency: inactive and 1.93 µM (active)
[9]
  Potency: 26.8 µM (active)
[10]
  Potency: 61.7 nM (active) and 668 nM (active)
[11]
  Potency: 545 nM (active) and 2.98 µM (active)

## CC(C(O)c1ccc(O)cc1)N1CCC(Cc2ccccc2)CC1 (stereo unspecified)
[1]
  Potency: 21.1 µM (active)
[2]
  Potency: 23.7 µM (active)
[3]
  Potency: inactive
[12]
  Potency: inactive
[4]
  Potency: inactive
[13]
  Potency: inactive
[14]
  Potency: inactive
Aromatase (Homo sapiens)
  Potency: inactive
[6]
  Potency: inactive
[7]
  Potency: inactive
[8]
  Potency: inactive
[9]
  Potency: inactive
[15]
  Potency: inactive
[10]
  Potency: inactive
[16]
  Potency: inactive
[11]
  Potency: inactive
[17]
  Potency: inactive
[18]
  Potency: inactive

## CC(C)(c1ccccc1)c1ccc(Nc2ccc(C(C)(C)c3ccccc3)cc2)cc1
[1]
  Potency: inactive
[2]
  Potency: inactive
[3]
  Potency: inactive
[12]
  Potency: 61.7 µM [cytotoxic] (active)
[13]
  Potency: inactive
[14]
  Potency: inactive
[19]
  Potency: inactive
[5]
  Potency: inactive
Aromatase (Homo sapiens)
  Potency: inactive
[6]
  Potency: inactive
[7]
  Potency: inactive
[8]
  Potency: inactive
[10]
  Potency: inactive
[11]
  Potency: inactive
[17]
  Potency: inactive

## Cc1cc(C(C)(C)C)c(O)c(C(C)(C)C)c1
[1]
  Potency: inactive
[2]
  Potency: inactive
[3]
  Potency: inactive
[4]
  Potency: inactive
[5]
  Potency: inactive
Aromatase (Homo sapiens)
  Potency: inactive
[6]
  Potency: inactive
[7]
  Potency: inactive
[8]
  Potency: inactive
[9]
  Potency: inactive
[15]
  Potency: inactive
[10]
  Potency: inactive
[16]
  Potency: inactive
[11]
  Potency: inactive
[17]
  Potency: inactive
[18]
  Potency: inactive

## BrC1CCC(Br)C(Br)CCC(Br)C(Br)CCC1Br (stereo unspecified)
[1]
  Potency: 5.43 µM (active) and 20.6 µM (active)
[2]
  Potency: 4.84 µM (active) and 13 µM (active)
[3]
  Potency: inactive
[12]
  Potency: inactive
[4]
  Potency: 48.8 µM (active)
[13]
  Potency: inactive
[5]
  Potency: inactive
[7]
  Potency: inactive
[8]
  Potency: inactive
[9]
  Potency: inactive
[10]
  Potency: 16.5 µM (active)

## O=c1n(CC2CO2)c(=O)n(CC2CO2)c(=O)n1CC1CO1 (stereo unspecified)
[1]
  Potency: 12.1 µM (active) and 27.3 µM (active)
[2]
  Potency: 6.68 µM (active) and 8.58 µM (active) and 4.33 µM (active)
[3]
  Potency: inactive
[4]
  Potency: inactive
[13]
  Potency: inactive
[14]
  Potency: inactive
[5]
  Potency: inactive
Aromatase (Homo sapiens)
  Potency: inactive and 48.3 µM (active)
[6]
  Potency: inactive and 34.2 µM (active)
[8]
  Potency: inactive
[10]
  Potency: inactive
[16]
  Potency: 4.33 µM (active)
[11]
  Potency: inactive
[18]
  Potency: 35.8 µM (active) and 43.6 µM (active)

## CC(N)=O
[1]
  Potency: inactive
[2]
  Potency: inactive
[3]
  Potency: inactive
[4]
  Potency: inactive
[5]
  Potency: inactive
Aromatase (Homo sapiens)
  Potency: inactive
[6]
  Potency: inactive
[7]
  Potency: inactive
[8]
  Potency: inactive
[9]
  Potency: inactive
[16]
  Potency: inactive
[11]
  Potency: inactive
[17]
  Potency: inactive
[18]
  Potency: inactive

## Cc1ccnc2c1NC(=O)c1cccnc1N2C1CC1
[1]
  Potency: inactive
[2]
  Potency: inactive
[3]
  Potency: inactive
[4]
  Potency: inactive
[5]
  Potency: inactive
Aromatase (Homo sapiens)
  Potency: inactive
[6]
  Potency: inactive
[7]
  Potency: inactive
[8]
  Potency: inactive
[9]
  Potency: inactive
[15]
  Potency: inactive
[10]
  Potency: inactive
[16]
  Potency: inactive
[11]
  Potency: inactive
[17]
  Potency: inactive
[18]
  Potency: inactive

— PubChem BioAssay (Tox21)
